Experimental findings from PubChem BioAssay (EPA / NIEHS) are described below.

Test [1] addresses Retinoic acid receptor RXR-alpha (Homo sapiens) (UniProt P19793). In words: ATG_RXRa_TRANS: Attagene TRANS-FACTORIAL HepG2 Assay for human Retinoid X Receptor alpha (RXRa) (AID 2283012; active means hit-call score of the fitted dose curve at least 0.9, where 1 is the maximum). The gist of the method: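 TRANS format reporting activity of exogenous RXRa-Gal4 chimera in transiently transfected HepG2, 24 h exposure. Reporter transcripts quantified by RT-PCR with capillary electrophoresis, with gain of signal scored relative to DMSO.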

Test [2] has as its target human Retinoid X Receptor beta (RXRb), RXRB (gene 6257) (UniProt P28702). Description: ATG_RXRb_TRANS: Attagene TRANS-FACTORIAL HepG2 Assay for human Retinoid X Receptor beta (RXRb) (AID 2283013; active means hit-call score of the fitted dose curve at least 0.9, where 1 is the maximum). The method, boiled down: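 Readout is reporter transcript induction after 24 h dosing. It is measured by RT-PCR of total RNA followed by fluorescent capillary electrophoresis. HepG2 liver cells carry transfected multiple reporter units driven by an exogenous RXRb-Gal4 fusion; activity is relative to DMSO.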

Read-out in test [3]: E-selectin (Homo sapiens) (UniProt P16581)
Description: BSK_3C_Eselectin: BioMAP Diversity Plus: 3C Assay for Eselectin Biomarker Activity (AID 2283015).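 On outcome: cell surface E-selectin protein quantified by ELISA 24 h after dosing.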 The following applies: primary human endothelial cells (HUVEC); actives raise or lower the signal. The gist of the method:
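HUVEC, 3C stimulation; compound exposure 24 h; E-selectin by ELISA; gain- or loss-of-signal fitted bidirectionally vs DMSO baseline.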

Read-out in test [4]: Interleukin-1 alpha (IL1a), IL1A (gene 3552)
In words: BSK_BE3C_IL1a: BioMAP Diversity Plus: BE3C Assay for Interleukin-1 alpha (IL1a) Biomarker Activity (AID 2283016). The conditions noted are these: primary human bronchial epithelial cells; actives raise or lower the signal. The method, boiled down:
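IL-1a measured by ELISA after 24 h treatment of human primary bronchial epithelial cells, with gain or loss of signal fitted versus DMSO. Parallel cultures stained with SRB gauge overt cytotoxicity.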

Read-out in test [5]: Monocyte Chemoattractant Protein-1 (MCP1), CCL2 (gene 6347)
Description: BSK_3C_MCP1: BioMAP Diversity Plus: 3C Assay for Monocyte Chemoattractant Protein-1 (MCP1) Biomarker Activity (AID 2283017). The following applies: primary human endothelial cells (HUVEC); actives raise or lower the signal. The gist of the method: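 HUVEC, 3C system; 24 h chemical exposure; MCP-1 by ELISA; bidirectional curve fit vs DMSO baseline.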

Read-out in test [6]: Monocyte Chemoattractant Protein-1 (MCP1), CCL2 (gene 6347)
In words: BSK_4H_MCP1: BioMAP Diversity Plus: 4H Assay for Monocyte Chemoattractant Protein-1 (MCP1) Biomarker Activity (AID 2283018). The conditions noted are these: primary human endothelial cells (HUVEC); actives raise or lower the signal. The gist of the method: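 ELISA of MCP-1 (CCL2) 24 h after chemical dosing of HUVEC in the BioMAP 4H system. Gain or loss versus DMSO fitted; parallel SRB staining (560 nm) tracked overt cytotoxicity.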

Read-out in test [7]: Human Leukocyte Antigen - DR isotype (HLADR), HLA-DRA (gene 3122)
In words: BSK_3C_HLADR: BioMAP Diversity Plus: 3C Assay for Human Leukocyte Antigen - DR isotype (HLADR) Biomarker Activity (AID 2283019).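 On outcome: ELISA of cell-surface HLA-DR on HUVEC 24 h after dosing.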 The following applies: primary human endothelial cells (HUVEC); actives raise or lower the signal. The gist of the method:
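HUVEC, 3C stimulation, 24 h post-dose; HLA-DR by ELISA; bidirectional curve fit vs DMSO baseline; gain or loss of signal scored.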

Read-out in test [8]: Interleukin-8 (IL8), CXCL8 (gene 3576)
Description: BSK_3C_IL8: BioMAP Diversity Plus: 3C Assay for Interleukin-8 (IL8) Biomarker Activity (AID 2283020). The conditions noted are these: primary human endothelial cells (HUVEC); actives raise or lower the signal. The method, boiled down:
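IL-8 was measured by ELISA in HUVEC cultures 24 h after chemical dosing, with gain or loss of signal fitted relative to DMSO. Parallel SRB total-protein staining tracked overt cytotoxicity.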

Read-out in test [9]: Monokine induced gamma interferon (MIG), CXCL9 (gene 4283)
In words: BSK_3C_MIG: BioMAP Diversity Plus: 3C Assay for Monokine induced gamma interferon (MIG) Biomarker Activity (AID 2283021).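 On AC50: MIG protein level measured by immunoassay in the treated endothelial cultures.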 The following applies: primary human endothelial cells (HUVEC); actives raise or lower the signal. The method, boiled down: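 ELISA measurement of MIG in human umbilical vein endothelial cells 24 h after treatment. Cytotoxicity tracked by SRB staining in parallel cultures; gain or loss of signal fitted relative to DMSO.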

Test [10] addresses human Vitamin D Receptor (VDR), VDR (gene 7421) (UniProt P11473). Description: ATG_VDR_TRANS: Attagene TRANS-FACTORIAL HepG2 Assay for human Vitamin D Receptor (VDR) (AID 2283022; active means hit-call score of the fitted dose curve at least 0.9, where 1 is the maximum). The method, boiled down:
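RT-PCR/capillary electrophoresis read-out of reporter mRNA induction in transiently transfected HepG2; 24 h dosing; chimeric NR-Gal4 (TRANS format); gain-of-signal fit against DMSO baseline.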

The nature of test [11]: BSK_3C_SRB: Viability Assessment in the BioMAP Diversity Plus: 3C Assay (AID 2283023).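 Further: fitted both ways against DMSO so a hit may be signal rise or drop.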 The conditions noted are these: primary human endothelial cells (HUVEC). The gist of the method:
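HUVEC, 24 h post-dose; 10% TCA fix, 0.1% SRB stain, A560 nm. Bidirectional curve fit vs DMSO negative control.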

Test [12] can be described thus: BSK_3C_Vis: BioMAP Diversity Plus: 3C Assay for Morphology Visualization (AID 2283025).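 Further: fitted both ways so gain or loss versus DMSO counts.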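 On AC50: light microscopy image of cell morphology used as background control.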 The conditions noted are these: primary human endothelial cells (HUVEC). The method, boiled down: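 Light-microscopy visualization of HUVEC cultures at 24 h post-treatment, with DMSO as baseline for bidirectional fitting.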
Read-out in test [13]: Pselectin, SELP (gene 6403)
Description: BSK_4H_Pselectin: BioMAP Diversity Plus: 4H Assay for Pselectin Biomarker Activity (AID 2283026). The conditions noted are these: primary human endothelial cells (HUVEC); actives raise or lower the signal. The gist of the method: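 ELISA of surface P-selectin on HUVEC, 24 h after dosing, with parallel SRB staining (0.1% after 10% TCA fixation, 560 nm) for overt cytotoxicity. Activity fitted in both directions relative to DMSO.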

Test [14] can be described thus: BSK_4H_SRB: Viability Assessment in the BioMAP Diversity Plus: 4H Assay (AID 2283027).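 Further: cells exposed to compound for 24 h before staining.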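 On AC50: curves fitted both ways versus DMSO so AC50 may be loss or gain.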 The conditions noted are these: primary human endothelial cells (HUVEC). The method, boiled down:
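Cytotoxicity read-out in primary human endothelial cells: after 24 h compound exposure, cells were TCA-fixed (10%), stained with 0.1% SRB and absorbance taken at 560 nm. Values fitted in both directions relative to DMSO.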

Test [15] in a line: BSK_BE3C_SRB: Viability Assessment in the BioMAP Diversity Plus: BE3C Assay (AID 2283028). The following applies: primary human bronchial epithelial cells. The gist of the method: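 Primary human bronchial epithelium; chemical dosing, 24 h; 10% TCA fix, 0.1% SRB stain, A560; bidirectional fit vs DMSO baseline.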
Read-out in test [16]: Thrombomodulin, THBD (gene 7056)
In words: BSK_3C_Thrombomodulin: BioMAP Diversity Plus: 3C Assay for Thrombomodulin Biomarker Activity (AID 2283029). The conditions noted are these: primary human endothelial cells (HUVEC); actives raise or lower the signal. The method, boiled down:
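ELISA measurement of thrombomodulin on HUVEC surface 24 h after chemical dosing; activity fitted in both directions relative to DMSO vehicle.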

Read-out in test [17]: Urokinase-type plasminogen activator receptor (uPAR), PLAUR (gene 5329)
Description: BSK_4H_uPAR: BioMAP Diversity Plus: 4H Assay for Urokinase-type plasminogen activator receptor (uPAR) Biomarker Activity (AID 2283030). The following applies: primary human endothelial cells (HUVEC); actives raise or lower the signal. The gist of the method:
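HUVEC, 24 h post-dose; uPAR by ELISA; bidirectional fit vs DMSO baseline.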

Read-out in test [18]: Vascular endothelial growth factor receptor 2 (Homo sapiens) (UniProt P35968)
In words: BSK_4H_VEGFRII: BioMAP Diversity Plus: 4H Assay for Vascular endothelial growth factor receptor 2 (VEGFR2) Biomarker Activity (AID 2283031). The conditions noted are these: primary human endothelial cells (HUVEC); actives raise or lower the signal. The method, boiled down: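 HUVEC (human primary), 4H system; 24 h post-dose; VEGFRII by ELISA; bidirectional curve fit vs DMSO baseline; gain or loss of signal scored.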

Test [19] addresses human Thyroid Receptor alpha (THRa1), THRA (gene 7067) (UniProt P10827). Description: ATG_THRa1_TRANS: Attagene TRANS-FACTORIAL HepG2 Assay for human Thyroid Receptor alpha (THRa1) (AID 2283014; active means hit-call score of the fitted dose curve at least 0.9, where 1 is the maximum). The method, boiled down: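 Transient HepG2 transfection, NR-Gal4 chimera driving GAL4-UAS reporters; 24 h compound exposure; total RNA, oligo(dT) RT, PCR, fluorescent primer extension, capillary electrophoresis. Upward direction vs DMSO control.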

Read-out in test [20]: Matrix Metallopeptidase 1 (MMP1), MMP1 (gene 4312)
Description: BSK_BE3C_MMP1: BioMAP Diversity Plus: BE3C Assay for Matrix Metallopeptidase 1 (MMP1) Biomarker Activity (AID 2283024). The conditions noted are these: primary human bronchial epithelial cells; actives raise or lower the signal. The gist of the method:
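ELISA measurement of MMP-1 after 24 h compound exposure of primary human bronchial epithelial cells. Changes in either direction fitted relative to DMSO; parallel SRB staining checked overt cytotoxicity.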

One may read the AC50 as the midpoint of the concentration-response curve, whichever way the signal moves.

Inconclusive results are not listed. Calls of active or inactive are those of the source. How the source made its calls, unless noted: active means hit-call score of the fitted dose curve at least 0.9, where 1 is the maximum; inactive means score below 0.9.

E-selectin (Homo sapiens), sequence (P16581 whole entry, looked up): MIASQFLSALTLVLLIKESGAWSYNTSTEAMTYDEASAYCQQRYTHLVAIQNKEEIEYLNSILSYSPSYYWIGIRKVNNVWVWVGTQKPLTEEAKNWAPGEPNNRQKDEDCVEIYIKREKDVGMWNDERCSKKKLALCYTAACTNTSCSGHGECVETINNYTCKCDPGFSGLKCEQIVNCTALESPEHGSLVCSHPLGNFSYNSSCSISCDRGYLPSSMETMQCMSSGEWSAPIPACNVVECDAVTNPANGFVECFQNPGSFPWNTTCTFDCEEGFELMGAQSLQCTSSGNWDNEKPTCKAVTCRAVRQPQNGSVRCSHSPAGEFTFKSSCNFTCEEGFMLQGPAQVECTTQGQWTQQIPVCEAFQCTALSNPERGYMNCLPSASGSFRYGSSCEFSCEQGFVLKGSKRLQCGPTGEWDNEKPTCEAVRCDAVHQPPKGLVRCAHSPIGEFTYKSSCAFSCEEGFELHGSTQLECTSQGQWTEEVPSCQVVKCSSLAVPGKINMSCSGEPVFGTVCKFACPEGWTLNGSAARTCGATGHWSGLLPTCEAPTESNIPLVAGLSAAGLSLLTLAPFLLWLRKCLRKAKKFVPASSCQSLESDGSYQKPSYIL
human Retinoid X Receptor beta (RXRb), RXRB (gene 6257), sequence (P28702 whole entry, looked up, the tested form may be a part): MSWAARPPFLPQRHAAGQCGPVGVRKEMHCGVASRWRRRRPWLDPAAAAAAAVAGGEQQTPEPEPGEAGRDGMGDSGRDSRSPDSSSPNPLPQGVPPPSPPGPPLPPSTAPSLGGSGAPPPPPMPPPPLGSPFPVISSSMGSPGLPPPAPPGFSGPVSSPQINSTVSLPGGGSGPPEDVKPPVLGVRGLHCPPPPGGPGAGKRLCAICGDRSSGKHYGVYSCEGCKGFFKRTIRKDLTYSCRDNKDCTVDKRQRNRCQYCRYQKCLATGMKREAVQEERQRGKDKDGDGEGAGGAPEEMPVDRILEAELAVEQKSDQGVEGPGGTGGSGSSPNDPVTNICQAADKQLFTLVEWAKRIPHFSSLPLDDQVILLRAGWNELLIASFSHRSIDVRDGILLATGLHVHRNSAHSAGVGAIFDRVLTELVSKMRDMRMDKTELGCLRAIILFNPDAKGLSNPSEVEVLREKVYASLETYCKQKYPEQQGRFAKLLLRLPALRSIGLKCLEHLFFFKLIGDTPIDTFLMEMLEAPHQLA
Retinoic acid receptor RXR-alpha (Homo sapiens), sequence (P19793 whole entry, looked up, the tested form may be a part): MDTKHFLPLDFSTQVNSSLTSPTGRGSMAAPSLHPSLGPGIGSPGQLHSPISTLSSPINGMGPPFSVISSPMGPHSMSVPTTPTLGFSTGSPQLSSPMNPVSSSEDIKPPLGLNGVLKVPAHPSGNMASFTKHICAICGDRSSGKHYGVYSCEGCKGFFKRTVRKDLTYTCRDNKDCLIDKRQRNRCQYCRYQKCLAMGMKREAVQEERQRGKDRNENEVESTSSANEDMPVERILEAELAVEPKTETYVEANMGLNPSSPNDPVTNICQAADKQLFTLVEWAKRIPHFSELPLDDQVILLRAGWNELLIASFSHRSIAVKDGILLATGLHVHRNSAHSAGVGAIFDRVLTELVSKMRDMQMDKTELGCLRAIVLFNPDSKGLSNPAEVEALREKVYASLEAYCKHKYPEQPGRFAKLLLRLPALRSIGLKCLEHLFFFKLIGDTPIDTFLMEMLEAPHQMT
human Vitamin D Receptor (VDR), VDR (gene 7421), sequence (P11473 whole entry, looked up, the tested form may be a part): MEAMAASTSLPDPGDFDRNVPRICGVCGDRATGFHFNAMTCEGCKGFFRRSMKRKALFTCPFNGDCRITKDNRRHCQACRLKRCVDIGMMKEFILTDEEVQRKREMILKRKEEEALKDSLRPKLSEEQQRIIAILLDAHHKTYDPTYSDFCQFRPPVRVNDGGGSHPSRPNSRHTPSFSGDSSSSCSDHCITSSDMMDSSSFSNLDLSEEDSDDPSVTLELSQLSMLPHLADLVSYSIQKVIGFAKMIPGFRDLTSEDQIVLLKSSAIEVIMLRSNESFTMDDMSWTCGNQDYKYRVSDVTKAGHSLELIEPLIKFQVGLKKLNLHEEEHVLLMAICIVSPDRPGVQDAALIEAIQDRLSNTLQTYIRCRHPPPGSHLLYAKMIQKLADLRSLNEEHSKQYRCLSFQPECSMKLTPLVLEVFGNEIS
human Thyroid Receptor alpha (THRa1), THRA (gene 7067), sequence (P10827 whole entry, looked up, the tested form may be a part): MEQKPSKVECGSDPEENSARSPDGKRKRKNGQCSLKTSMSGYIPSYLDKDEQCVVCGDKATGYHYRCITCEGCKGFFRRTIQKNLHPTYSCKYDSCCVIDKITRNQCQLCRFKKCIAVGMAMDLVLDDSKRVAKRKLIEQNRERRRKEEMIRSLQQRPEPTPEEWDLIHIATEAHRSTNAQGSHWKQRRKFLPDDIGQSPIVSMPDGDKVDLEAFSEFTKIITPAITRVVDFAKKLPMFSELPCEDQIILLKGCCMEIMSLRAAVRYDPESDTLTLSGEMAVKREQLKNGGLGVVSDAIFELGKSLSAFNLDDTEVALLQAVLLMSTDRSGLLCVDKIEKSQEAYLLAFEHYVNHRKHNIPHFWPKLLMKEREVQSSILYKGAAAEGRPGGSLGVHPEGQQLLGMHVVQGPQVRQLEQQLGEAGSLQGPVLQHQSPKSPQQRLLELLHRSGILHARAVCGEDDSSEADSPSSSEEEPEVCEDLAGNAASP

Regarding `Brc1ccc(Oc2ccccc2)cc1`, the outcome in [1], in [4], in test [5], in [6], in test [7] and in [8] was inactive. For the same compound, the outcome in test [9], in test [10], in test [12], in test [13], in [14] and in [15] was inactive. The outcome in [16], in test [17] and in test [18] was inactive. In addition, the figures for the AC50 in test [2], in [3] and in test [11] were 69.7 µM (active), 30.9 µM (active) and 28.9 µM (active), respectively.
With `C[C@]12C=CC3=C4CCC(=O)C=C4CC[C@H]3[C@@H]1CC[C@@H]2O`, the outcome in test [1], in test [2], in test [19], in test [4], in [5] and in test [6] was inactive. The outcome in [8], in test [9], in [13], in test [14], in [15] and in test [16] was inactive. In test [18], the outcome was inactive. Moreover, the AC50 is 9.4 µM (active) in test [3]; 20 µM (active) in test [7]; 7.77 µM (active) in test [11]; 10.2 µM (active) in test [20]; 7.2 µM (active) in test [12].
With `O=Cc1ccco1`, the call in [1], in test [2], in test [3], in test [4], in [5] and in test [6] was inactive. For the same compound, the result in [7], in test [8], in test [9], in test [10], in [11] and in test [20] was inactive. The result in test [12], in test [13], in [14], in test [15], in [17] and in test [18] was inactive.
Regarding `Nc1ccc(Cl)cc1N`, the compound was called inactive in [1], in test [19], in test [4], in test [5], in test [6] and in test [8]. For the same compound, the result in test [9], in [10], in [11], in test [12], in test [14] and in test [15] was inactive. In addition, the outcome in [18] was inactive. Also, the AC50 in test [2] is 27.8 µM (active); in [3], 3.48 µM (active); in [7] it was 5.99 µM (active); in [20], 1.69 µM (active); in test [13], 1.11 µM (active).
Consider `Nc1ccc([N+](=O)[O-])cc1`, for which the compound was classed as inactive in test [1], in test [2], in test [19], in [3], in test [4] and in test [5]. Moreover, the outcome in test [6], in test [7], in test [8], in test [9], in test [10] and in [11] was inactive. For the same compound, the result in [20], in [12], in test [13], in test [14], in [15] and in test [17] was inactive. Moreover, in test [18], the result was inactive.
`O=[N+]([O-])C(Br)(CO)CO`: the call in test [1], in test [2], in test [19], in test [4], in test [10] and in test [20] was inactive. Besides, the result in [15] and in test [18] was inactive. The AC50 in [3] is 32.6 µM (active); in test [5] it was 30.5 µM (active); in [6] it was 28.9 µM (active); in test [7] it was 16.5 µM (active); in test [8] it was 35.8 µM (active); in test [9], 34.9 µM (active). The AC50 was 15.3 µM (active) in [11]; 37.5 µM (active) in test [12]; 20 µM (active) in test [13]; 20 µM (active) in test [14]; 31.7 µM (active) in [17].
